# Measured values: PubChem BioAssay
# Calls of active or inactive are those of the source. Unless noted, how the calls were made is not given here.
# Columns and labels:
# [1] = anti-His antibody binders, primary screen, artefact control for SMM control protein annotation, biochemical, small-molecule microarray, 635 nm fluorescence (AID 1128); settings: anti-His Alexa647 antibody binding, higher = more signal;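 further: score merges feature fluorescence with signal-to-noise for each printed compound spot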
# [2] = test system: Human papillomavirus type 1a E7 protein (residues 1-88); assay: HPV1a E7 small-molecule binders, primary screen, biochemical, small-molecule microarray, residues 1-88, 635 nm (AID 1129); settings: small-molecule microarray binding, fluorescence 635 nm; higher = more signal
# [3] = target: Focal adhesion kinase 1 (Homo sapiens) (UniProt Q05397); assay: small-molecule microarray binders of FAK, primary screen, biochemical, 635/667 nm fluorescence, BSA, DTT (AID 1130); settings: PTK2 binding, 635 nm fluorescence, higher = more signal;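 further: composite of spot emission at 667 nm and signal to noise over triplicate slides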
# Chain of Focal adhesion kinase 1 (Homo sapiens) (Q05397 whole entry, looked up): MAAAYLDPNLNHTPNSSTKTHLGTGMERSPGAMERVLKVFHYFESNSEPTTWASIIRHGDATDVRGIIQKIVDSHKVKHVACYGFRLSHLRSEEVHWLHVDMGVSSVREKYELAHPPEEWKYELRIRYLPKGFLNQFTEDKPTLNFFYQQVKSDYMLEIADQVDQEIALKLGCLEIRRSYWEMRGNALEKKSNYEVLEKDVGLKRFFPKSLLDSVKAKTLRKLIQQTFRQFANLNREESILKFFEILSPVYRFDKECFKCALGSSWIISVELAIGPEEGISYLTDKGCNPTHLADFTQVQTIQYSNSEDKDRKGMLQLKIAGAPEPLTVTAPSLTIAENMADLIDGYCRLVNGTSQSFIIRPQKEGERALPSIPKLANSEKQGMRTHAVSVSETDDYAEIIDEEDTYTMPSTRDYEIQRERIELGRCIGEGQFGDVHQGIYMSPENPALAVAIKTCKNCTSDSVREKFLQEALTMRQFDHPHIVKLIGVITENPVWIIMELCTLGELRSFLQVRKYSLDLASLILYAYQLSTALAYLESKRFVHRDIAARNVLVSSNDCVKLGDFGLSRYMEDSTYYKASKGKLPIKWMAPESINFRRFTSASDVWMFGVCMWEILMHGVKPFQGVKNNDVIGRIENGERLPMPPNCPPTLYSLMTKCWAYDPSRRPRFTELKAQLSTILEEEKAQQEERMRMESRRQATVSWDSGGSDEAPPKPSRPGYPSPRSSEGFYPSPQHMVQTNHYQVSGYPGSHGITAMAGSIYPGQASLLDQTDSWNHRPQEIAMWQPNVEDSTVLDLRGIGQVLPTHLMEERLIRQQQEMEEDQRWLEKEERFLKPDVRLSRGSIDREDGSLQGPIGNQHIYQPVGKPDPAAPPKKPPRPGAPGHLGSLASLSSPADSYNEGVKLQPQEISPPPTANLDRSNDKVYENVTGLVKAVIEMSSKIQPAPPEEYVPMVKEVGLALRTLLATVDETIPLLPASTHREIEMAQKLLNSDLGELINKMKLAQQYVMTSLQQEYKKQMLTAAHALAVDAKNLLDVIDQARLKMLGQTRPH
# [4] = test system: Fibrinogen (Alexa647-labelled); assay: fibrinogen binders on compound microarrays, profiling panel, artefact control for SMM control-protein annotation, biochemical, small-molecule microarray, 635/667 nm fluorescence (AID 1131); settings: fibrinogen-A647 binding fluorescence, higher = more signal;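 further: z-score merges 667 nm fluorescence with per-spot signal-to-noise over triplicate slides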
# [5] = target: Follistatin (Homo sapiens) (UniProt P19883); assay: follistatin binders on small-molecule microarrays, primary screen, biochemical, small-molecule microarray, 635/667 nm fluorescence (AID 1132); settings: FST binding, 635 nm fluorescence, higher = more signal
# Chain of Follistatin (Homo sapiens) (P19883 whole entry, looked up): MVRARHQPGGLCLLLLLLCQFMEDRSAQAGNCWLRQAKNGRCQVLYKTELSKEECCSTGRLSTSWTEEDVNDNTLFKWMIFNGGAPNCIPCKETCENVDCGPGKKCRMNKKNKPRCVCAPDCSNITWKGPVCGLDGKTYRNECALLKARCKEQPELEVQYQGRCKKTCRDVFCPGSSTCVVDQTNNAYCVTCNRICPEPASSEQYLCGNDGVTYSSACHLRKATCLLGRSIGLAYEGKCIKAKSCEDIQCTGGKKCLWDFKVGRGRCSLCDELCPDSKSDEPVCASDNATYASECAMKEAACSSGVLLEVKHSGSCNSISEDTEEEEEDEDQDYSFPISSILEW
# [6] = target: Fibroblast growth factor 2 (Homo sapiens) (UniProt P09038); assay: FGF2 binders on small-molecule microarrays, primary screen, biochemical, small-molecule microarray, 635/667 nm fluorescence (AID 1133); settings: small-molecule microarray binding, FGF2, fluorescence 635/667; higher = more signal
# Chain of Fibroblast growth factor 2 (Homo sapiens) (P09038 whole entry, looked up): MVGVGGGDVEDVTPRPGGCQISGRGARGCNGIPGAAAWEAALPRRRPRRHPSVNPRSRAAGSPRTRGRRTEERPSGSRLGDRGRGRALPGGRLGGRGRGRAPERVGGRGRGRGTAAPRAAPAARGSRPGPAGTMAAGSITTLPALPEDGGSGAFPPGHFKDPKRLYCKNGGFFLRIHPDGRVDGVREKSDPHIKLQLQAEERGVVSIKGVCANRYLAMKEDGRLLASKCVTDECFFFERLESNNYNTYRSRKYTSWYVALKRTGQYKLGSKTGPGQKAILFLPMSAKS
# [7] = mitochondrial membrane potential change in A549 cells, profiling panel, cell-based, JC-1 fluorescence, basal, 24 h, 100 nL (AID 1138); settings: higher = more signal;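 further: A549 lung adenocarcinoma cells under basal conditions with no added stimulus; test concentration not given here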
# [8] = test system: Lefty1; assay: Lefty1 binders on small-molecule microarrays, primary screen, biochemical, small-molecule microarray, 635/667 nm fluorescence (AID 1139); settings: small-molecule microarray binding, fluorescence 635/667; higher = more signal
# [9] = test system: wheat germ agglutinin (Triticum aestivum), Alexa647-labelled; assay: wheat germ agglutinin binders on compound microarrays, profiling panel, artefact control for SMM control-protein annotation, biochemical, small-molecule microarray, 635/667 nm fluorescence (AID 1140); settings: WGA-A647 binding, 635 nm fluorescence, higher = more signal;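 further: score merges 667 nm feature emission with signal to noise over triplicate slides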
# [10] = target: Luciferin 4-monooxygenase (Photinus pyralis) (UniProt P08659); assay: firefly luciferase enzyme inhibitors, primary screen, biochemical, luminescence, purified enzyme, 2006 set (AID 1141); settings: SteadyGlo luminescence, 30 min, higher = more signal, called active from +8 up or from −8 down;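 further: cell-free assay with purified firefly luciferase at 100 ng per well in PBS; test concentration not given here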
# Chain of Luciferin 4-monooxygenase (Photinus pyralis) (P08659 whole entry, looked up): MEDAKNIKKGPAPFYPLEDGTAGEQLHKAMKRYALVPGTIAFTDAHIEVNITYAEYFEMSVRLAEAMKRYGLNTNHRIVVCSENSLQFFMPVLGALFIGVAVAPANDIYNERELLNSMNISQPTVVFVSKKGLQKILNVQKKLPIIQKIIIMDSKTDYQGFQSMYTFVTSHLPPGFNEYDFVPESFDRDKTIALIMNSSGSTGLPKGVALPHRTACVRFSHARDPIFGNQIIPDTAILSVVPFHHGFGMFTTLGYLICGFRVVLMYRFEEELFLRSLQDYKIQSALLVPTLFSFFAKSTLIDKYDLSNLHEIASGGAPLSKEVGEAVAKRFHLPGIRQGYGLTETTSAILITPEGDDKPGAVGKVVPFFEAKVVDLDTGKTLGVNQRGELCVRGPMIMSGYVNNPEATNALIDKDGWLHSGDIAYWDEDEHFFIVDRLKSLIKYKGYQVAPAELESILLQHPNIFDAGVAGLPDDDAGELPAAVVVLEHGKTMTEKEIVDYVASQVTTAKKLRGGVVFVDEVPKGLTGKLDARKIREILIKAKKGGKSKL
# [11] = test system: Wnt5a (protein binding on small-molecule microarray); assay: Wnt5a binders on small-molecule microarray, primary screen, biophysical, 635/667 nm fluorescence (AID 1142); settings: 635 nm fluorescence, higher = more signal;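 further: fluorescence read at 667 nm with signal to noise per printed feature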
# [12] = cell viability in Huh7 cells, primary screen, cytotoxicity control for HCV replication inhibitor project, CellTiter-Glo luminescence, basal, 48 h (AID 1143); settings: Huh7 HCV replicon, higher = more signal, called active from +8 up or from −8 down;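 further: Huh7 hepatoma cells carrying a hepatitis C replication reporter with no stimulus; test concentration not given here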
# [13] = P. aeruginosa biofilm formation inhibitors, primary screen, PAO1 strain, BacTiter-Glo luminescence, LB-PBS (AID 1144); settings: 12 h, higher = more signal
# [14] = CREB reporter modulators without forskolin, primary screen, cell-based, PC12, CRE-LacZ reporter, unstimulated (AID 1145); settings: no forskolin, luminescence, 4.5 h, higher = more signal, called active from +8 up or from −8 down
# [15] = CREB reporter modulators under forskolin, primary screen, cell-based, PC12, CRE-LacZ reporter, forskolin-stimulated (AID 1146); settings: luminescence, 4.5 h, higher = more signal, called active from +8 up or from −8 down;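 further: PC12 cells with 6xCRE LacZ reporter stimulated by forskolin 10 µM; beta-galactosidase reporter signal reflecting CREB driven transcription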
# [16] = target: Streptavidin (Streptomyces avidinii) (UniProt P22629); assay: streptavidin binders on small-molecule microarray, primary screen, artefact control for SMM compound annotation, biophysical, 635/667 nm fluorescence (AID 1147); settings: streptavidin binding, higher = more signal;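 further: signal reflects streptavidin binding to arrayed compounds as a control protein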
# Chain of Streptavidin (Streptomyces avidinii) (P22629 whole entry, looked up): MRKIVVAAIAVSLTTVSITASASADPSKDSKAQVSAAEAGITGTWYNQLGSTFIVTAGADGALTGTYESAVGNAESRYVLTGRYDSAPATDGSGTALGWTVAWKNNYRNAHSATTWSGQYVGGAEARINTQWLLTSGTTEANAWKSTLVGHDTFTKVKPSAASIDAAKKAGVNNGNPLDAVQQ
# [17] = small-molecule binders of probe aInhba, primary screen, biochemical, small-molecule microarray, 635/667 nm fluorescence (AID 1148); settings: higher = more signal;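 further: score merges 667nm spot fluorescence with signal-to-noise for antibody binding to printed compounds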
# [18] = target: Torsin-1A (Homo sapiens) (UniProt O14656); assay: torsin A binders from cell lysate, primary screen, small-molecule microarray, wild-type, 635/667 nm (AID 1149); settings: COS7 hTOR1A-WT lysate, 635 nm fluorescence, higher = more signal
# Chain of Torsin-1A (Homo sapiens) (O14656 whole entry, looked up): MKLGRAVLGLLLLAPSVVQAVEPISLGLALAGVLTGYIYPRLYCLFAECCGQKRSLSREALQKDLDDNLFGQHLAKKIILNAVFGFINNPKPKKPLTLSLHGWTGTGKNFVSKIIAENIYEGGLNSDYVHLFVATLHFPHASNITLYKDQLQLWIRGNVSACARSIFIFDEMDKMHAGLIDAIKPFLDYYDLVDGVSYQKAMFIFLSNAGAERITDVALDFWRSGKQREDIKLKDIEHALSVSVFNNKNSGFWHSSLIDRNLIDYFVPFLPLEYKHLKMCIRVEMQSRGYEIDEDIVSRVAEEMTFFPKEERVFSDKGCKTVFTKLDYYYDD
# [19] = target: Torsin-1A (Homo sapiens) (UniProt O14656); assay: small-molecule binders of mutant TOR1A in lysate, primary screen, cell lysate, small-molecule microarray, COS7 lysate, 635/667 nm fluorescence (AID 1150); settings: COS7 hTOR1A mutant lysate, 635 nm fluorescence, higher = more signal;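 further: score pools 667 nm emission and signal to noise measuring lysate protein binding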
# [20] = test system: Sonic hedgehog protein (Shh); assay: small-molecule binders of Shh protein, primary screen, biochemical, small-molecule microarray, 635/667 nm fluorescence (AID 1151); settings: small-molecule microarray binding, 635 nm fluorescence; higher = more signal;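 further: Shh protein binding to compounds spotted on small-molecule microarray slides; score combines spot fluorescence intensity with signal-to-noise across triplicate slides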
SMILES,composite z-score [1],composite z-score [2],composite z-score [3],composite z-score [4],composite z-score [5],composite z-score [6],z-score [7],composite z-score [8],composite z-score [9],z-score [10],composite z-score [11],z-score [12],z-score [13],z-score [14],z-score [15],composite z-score [16],composite z-score [17],composite z-score [18],composite z-score [19],composite z-score [20]
COc1ccc(CCNC(=O)[C@@]2(Sc3ccc(C)cc3)CC(=O)N(Cc3cc(C(F)(F)F)cc(C(F)(F)F)c3)[C@@H]2c2ccc(CO)cc2I)cc1,-0.361,-0.162,0.368,0.562,0.801,-0.525,0.345,0.012,-0.0603,0.664 (inactive),-0.466,-0.73 (inactive),-0.623 (inactive),-0.554 (inactive),1.05 (inactive),0.762,0.0184,0.579,-0.145,0.697
CC(=O)N1Cc2ccccc2C[C@]2(N=C(c3ccc(OCCCO)cc3)O[C@@H]2c2ccccc2)C1=O,2.62,1.2,0.552,0.654,0.743,1.2,0.638,0.036,0.956,-2 (inactive),0.865,-3.38 (inactive),-0.497 (inactive),1.13 (inactive),2.08 (inactive),0.253,0.12,0.611,0.297,1.18
C=C(COC)/C(=C/C[C@@H](OC(=O)c1ccncc1)c1cccc(OCCO)c1)c1cnc2ccccc2c1,2.26,1.17,0.191,0.922,1.48,1.68,0.746,1.64,1.55,-1.68 (inactive),0.381,-8.02 (active),-0.639 (inactive),12.6 (active),0.818 (inactive),2.64,0.248,1.16,2.74,2.3
CC=CC(O)C1C=CC2C(=O)N(c3ccccc3)C(=O)C2N1Nc1ccc([N+](=O)[O-])cc1 (stereo not given),1.58,0.644,0.427,0.752,0.495,0.194,-0.645,0.112,0.645,1.28 (inactive),-0.0454,0.612 (inactive),0.698 (inactive),-0.415 (inactive),0.0268 (inactive),0.395,-0.162,0.463,-0.213,0.224
[N-]=[N+]=NCc1ccccc1C[C@]1(C(=O)NCC(O)CO)N=C(c2ccc(OCCCO)cc2)O[C@H]1c1ccccc1CN=[N+]=[N-] (stereo not given in full),2.73,1.2,0.116,0.973,1.3,0.495,0.618,-0.204,0.205,-0.0074 (inactive),0.493,-4.68 (inactive),-0.998 (inactive),0.447 (inactive),-1.32 (inactive),0.661,0.404,0.408,1.09,-0.881
C=CCC(OC(C)=O)[C@@H]1[C@@H](N(Cc2cc3ccccc3o2)C(=O)Cc2ccc(F)cc2)c2cc(OCCCO)ccc2N1C(=O)c1ccc2ccccc2n1 (stereo not given in full),0.055,-0.694,0.0919,0.271,0.147,-0.0144,0.728,-0.189,0.0937,-0.997 (inactive),0.705,0.252 (inactive),-0.398 (inactive),3.16 (inactive),0.0063 (inactive),0.0443,-0.142,-0.398,-0.226,0.0974
CCOC(=O)[C@H]1C/C=C/C[C@H](C(=O)OCC)C(=O)O[C@H]2[C@@H](OC)O[C@H](CO)[C@@H](OC(=O)Nc3ccc(OC)cc3)[C@@H]2OC1=O,1.96,1.16,0.768,0.369,1.16,0.741,2.61,0.636,0.648,-2.06 (inactive),0.314,-3.41 (inactive),0.29 (inactive),0.484 (inactive),0.106 (inactive),0.355,0.134,0.494,1.64,0.733
COc1ccc(C(O)C2C=CC3C(=O)N(c4ccccc4)C(=O)C3N2Nc2ccc(C#N)cc2)c2ccccc12 (stereo not given),1.67,1.25,0.0632,0.979,0.944,-0.012,-0.616,0.392,1.04,-0.786 (inactive),0.0756,-0.127 (inactive),-0.856 (inactive),-0.143 (inactive),0.976 (inactive),2.49,0.442,0.109,0.917,-0.149
COC(=O)C[C@H]1O[C@]2(C(=O)N(C)c3ccccc32)[C@@H](C)[C@@H]1[Si](C)(C)c1ccc(C)cc1,0.522,1.12,0.342,0.343,0.498,0.148,0.557,0.818,0.255,-0.507 (inactive),0.139,-3.88 (inactive),0.92 (inactive),1.31 (inactive),-0.73 (inactive),0.0785,-0.0403,0.559,0.346,0.763
